Read-out in experiment [1]: Interleukin-8 (IL8), CXCL8 (gene 3576)
Description: BSK_CASM3C_IL8: BioMAP Diversity Plus: CASM3C Assay for Interleukin-8 (IL8) Biomarker Activity (AID 2283042).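 Further: IL-8 protein level quantified by ELISA.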 The note with it: primary human coronary artery smooth muscle cells; actives raise or lower the signal.

Read-out in experiment [2]: Human Leukocyte Antigen - DR isotype (HLADR), HLA-DRA (gene 3122)
Description: BSK_CASM3C_HLADR: BioMAP Diversity Plus: CASM3C Assay for Human Leukocyte Antigen - DR isotype (HLADR) Biomarker Activity (AID 2283043).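 Further: cell-surface HLA-DR protein level quantified by ELISA.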 As to conditions: primary human coronary artery smooth muscle cells; actives raise or lower the signal.

Read-out in experiment [3]: Macrophage colony-stimulating factor (MCSF), CSF1 (gene 1435)
Description: BSK_CASM3C_MCSF: BioMAP Diversity Plus: CASM3C Assay for Macrophage colony-stimulating factor (MCSF) Biomarker Activity (AID 2283044).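 Further: M-CSF protein amount quantified by ELISA after 24 h exposure.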 The note with it: primary human coronary artery smooth muscle cells; actives raise or lower the signal.

Read-out in experiment [4]: Low-density lipoprotein receptor (LDLR), LDLR (gene 3949)
Description: BSK_CASM3C_LDLR: BioMAP Diversity Plus: CASM3C Assay for Low-density lipoprotein receptor (LDLR) Biomarker Activity (AID 2283045).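 Further: LDLR protein level on the cell surface quantified by ELISA.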 The note with it: primary human coronary artery smooth muscle cells; actives raise or lower the signal.

Read-out in experiment [5]: Monocyte Chemoattractant Protein-1 (MCP1), CCL2 (gene 6347)
Description: BSK_CASM3C_MCP1: BioMAP Diversity Plus: CASM3C Assay for Monocyte Chemoattractant Protein-1 (MCP1) Biomarker Activity (AID 2283046).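 Further: MCP-1 level quantified by ELISA 24 h after dosing.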 The note with it: primary human coronary artery smooth muscle cells; actives raise or lower the signal.

Experiment [6] can be described thus: BSK_CASM3C_Proliferation: Cell Proliferation Assessment in the BioMAP Diversity Plus: CASM3C Assay (AID 2283047).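 Further: sulforhodamine B total protein stain as relative cell number at 560 nm; sub-confluent cells exposed 48 h before staining; fitted both ways against DMSO so gain or loss of cell number.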 The note with it: primary human coronary artery smooth muscle cells.
Read-out in experiment [7]: Monokine induced gamma interferon (MIG), CXCL9 (gene 4283)
Description: BSK_CASM3C_MIG: BioMAP Diversity Plus: CASM3C Assay for Monokine induced gamma interferon (MIG) Biomarker Activity (AID 2283048).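 Further: MIG protein level measured by ELISA.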 The note with it: primary human coronary artery smooth muscle cells; actives raise or lower the signal.

Read-out in experiment [8]: serum amyloid A (SAA), SAA1 (gene 6288)
Description: BSK_CASM3C_SAA: BioMAP Diversity Plus: CASM3C Assay for serum amyloid A (SAA) Biomarker Activity (AID 2283049).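 Further: SAA protein level quantified by ELISA.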 As to conditions: primary human coronary artery smooth muscle cells; actives raise or lower the signal.

Experiment [9] can be described thus: BSK_CASM3C_SRB: Viability Assessment in the BioMAP Diversity Plus: CASM3C Assay (AID 2283050).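 Further: total protein by SRB staining as cytotoxicity measure in parallel cultures; cells exposed to compound for 24 h.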 The note with it: primary human coronary artery smooth muscle cells.
Read-out in experiment [10]: Thrombomodulin, THBD (gene 7056)
Description: BSK_CASM3C_Thrombomodulin: BioMAP Diversity Plus: CASM3C Assay for Thrombomodulin Biomarker Activity (AID 2283051).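 Further: thrombomodulin protein level measured by ELISA 24 h after dosing.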 As to conditions: primary human coronary artery smooth muscle cells; actives raise or lower the signal.

Several values for one entry are separate records, joined by “and”; a condition that tells them apart may be missing. Identical values can stand only once. A structure can be active in one record and inactive in another. Activity calls are given as the source filed them. How the source made its calls: active means hit-call score of the fitted dose curve at least 0.9, where 1 is the maximum; inactive means score below 0.9.

One may read the AC50 as the concentration at which the activity in the assay is half-maximal. Regarding `CCOC(=O)COc1ccc2c(c1)CC(NCC(O)c1cccc(Cl)c1)CC2` (stereo unspecified), the result in [1], in experiment [2], in experiment [3], in experiment [4], in experiment [5] and in experiment [7] was inactive. Moreover, the result in [8], in experiment [9] and in experiment [10] was inactive. In addition, the AC50 in experiment [6] is 27.2 µM (active).
Take `CCCCCCc1ccc(O)cc1O`: the outcome in experiment [1], in experiment [2], in [3], in [5], in experiment [7] and in experiment [8] was inactive. Further, in experiment [9], the result was inactive. For the same molecule, the AC50 is 11.9 µM (active) in experiment [4], 32.6 µM (active) in experiment [6] and 4.48 µM (active) in experiment [10].
For the molecule `Cc1ccc(C)c(O)c1`, the outcome in experiment [1], in [2], in experiment [3], in experiment [4], in experiment [5] and in experiment [6] was inactive. For the same molecule, the result in experiment [7], in experiment [8], in experiment [9] and in [10] was inactive.
As for `Oc1ccc2c(c1)-c1ccccc1C2`, the result in experiment [1], in experiment [2], in experiment [3], in experiment [4], in [5] and in experiment [7] was inactive. The outcome in experiment [8], in [9] and in experiment [10] was inactive. Moreover, the AC50 in experiment [6] was 6.61 µM (active).
On to `Cn1cnc([N+](=O)[O-])c1Sc1ncnc2nc[nH]c12`, for which the result in experiment [1], in experiment [2], in [3], in experiment [4], in experiment [5] and in experiment [7] was inactive. Besides, the outcome in experiment [8], in [9] and in experiment [10] was inactive. Further, the AC50 is 11.3 µM (active) in experiment [2]; 10.2 µM (active) and 12 µM (active) and 4.25 µM (active) in experiment [6].
With `CN(C)c1ccc(N=NS(=O)(=O)O)cc1`, the outcome in experiment [1], in [2], in experiment [3], in experiment [4], in [5] and in experiment [6] was inactive. The outcome in experiment [7], in experiment [8], in [9] and in experiment [10] was inactive.
`O=c1[nH]c2ccc(S(=O)CCN3CCC(Cc4ccc(F)cc4)CC3)cc2o1` (stereo unspecified): the result in [1], in experiment [2], in experiment [3], in [4], in experiment [5] and in experiment [6] was inactive. Besides, the result in experiment [7], in experiment [8], in experiment [9] and in [10] was inactive.
Regarding `Cc1c(-c2cccnc2)c2ccccc2n1CCCCC(=O)O`, the outcome in experiment [1], in experiment [3], in experiment [4], in [5], in experiment [6] and in [7] was inactive. Also, the result in experiment [8], in experiment [9] and in [10] was inactive. Besides, the AC50 in [2] is 3.97 µM (active).
With `CC/C(=C\C(=N/O)C(N)=O)C(C)[N+](=O)[O-]` (stereo unspecified), the outcome in experiment [1], in [3], in experiment [4], in [5], in experiment [6] and in experiment [7] was inactive. Moreover, the outcome in experiment [8], in experiment [9] and in experiment [10] was inactive. In experiment [2], the half-maximal activity concentration (AC50) was 22.3 µM (active).
As for `COCCOc1cc2cc(C(=O)NC3CCN(C(C)C)CC3)n(CC(=O)Nc3ccc(Cl)cn3)c2cn1`, the result in [1], in experiment [2], in experiment [3], in [4], in experiment [5] and in experiment [6] was inactive. Moreover, the result in [7], in [8], in experiment [9] and in experiment [10] was inactive.
For `Cc1ccc(N)cc1O`, the outcome in experiment [1], in experiment [2], in [3], in experiment [4], in experiment [5] and in [6] was inactive. For the same molecule, the result in [7], in experiment [8] and in experiment [9] was inactive. For the same molecule, in [10], the half-maximal activity concentration (AC50) was 11.2 µM (active).
Regarding `C[C@](N)(Cc1ccc(O)c(O)c1)C(=O)O`, the result in [1], in [2], in experiment [3], in [4], in experiment [5] and in experiment [6] was inactive. For the same molecule, the result in experiment [7], in [8], in [9] and in experiment [10] was inactive.
As to `CC(C)=CCC/C(C)=C/CO`, the result in experiment [1], in [2], in experiment [3], in [4], in experiment [5] and in experiment [6] was inactive. For the same molecule, the result in experiment [7], in [8], in experiment [9] and in experiment [10] was inactive.
For the molecule `CC1=CC(=O)CC(C)(C)C1`, the outcome in experiment [1], in [2], in experiment [3], in experiment [4], in experiment [5] and in experiment [6] was inactive. Further, the outcome in experiment [7], in [8], in [9] and in experiment [10] was inactive.
On to `CCCN(C1CCN(C(=O)C2CCNCC2)CC1)[C@@H]1CCc2ccc(OC)cc2C1`, for which the result in [1], in experiment [2], in [3], in experiment [5], in experiment [6] and in experiment [7] was inactive. Also, the result in experiment [8], in [9] and in [10] was inactive. Further, the concentration at half-maximal activity (AC50) in experiment [4] was 35 µM (active).
Take `CC(C)c1cccc(C(C)C)c1N1C(=O)c2ccc(O)cc2C1=O`: the result in experiment [1], in [5], in experiment [7] and in experiment [10] was inactive. For the same molecule, the half-maximal activity concentration (AC50) in experiment [2] is 14.1 µM (active); in experiment [3], 32 µM (active); in experiment [4], 36.3 µM (active); in experiment [6], 20 µM (active); in [8], 26.1 µM (active); in experiment [9], 20 µM (active).
In the case of `COc1ccc(/C=C/S(=O)(=O)NC(=O)c2ccc(C)cc2Cl)cc1`, the outcome in [1], in experiment [2], in experiment [3], in [4], in experiment [5] and in experiment [7] was inactive. Moreover, the result in experiment [8], in experiment [9] and in [10] was inactive. Besides, the AC50 in [6] is 18.9 µM (active).
On to `CC(C)=CCC/C(C)=C\CO`, for which the outcome in [1], in experiment [2], in experiment [3], in experiment [4], in experiment [5] and in experiment [6] was inactive. Further, the result in experiment [7], in [8], in experiment [9] and in [10] was inactive.
For the molecule `CCOC(=O)CC(CC(=O)OCC)(OC(C)=O)C(=O)OCC`, the result in [1], in [2], in [3], in experiment [4], in experiment [5] and in experiment [6] was inactive. Moreover, the result in [7], in [8], in [9] and in experiment [10] was inactive.
Take `On1ccccc1=S`: the result in experiment [1], in experiment [7] and in experiment [8] was inactive. Also, the concentration at half-maximal activity (AC50) in experiment [2] was 27.7 µM (active); in experiment [3] it was 33.7 µM (active); in [4], 11.7 µM (active); in [5], 32.1 µM (active); in [6] it was 6.45 µM (active); in experiment [9], 26.8 µM (active). Moreover, the AC50 in experiment [10] was 0.878 µM (active).
As for `CCCCC(CC)COC(=O)c1ccc(C(=O)OCC(CC)CCCC)cc1` (stereo unspecified), the outcome in [1], in experiment [2], in [3], in experiment [4], in experiment [5] and in [6] was inactive. Also, the outcome in [7], in [8], in [9] and in [10] was inactive.

For the origin of these results see PubChem BioAssay (EPA / NIEHS).
